This assay can be described thus: supercomplex reporter luminescence per Hoechst cell count – Hoechst nuclei count (AID 1645838).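 For all read-outs here: control cybrid cells.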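 For z-score: higher means more mitochondrial supercomplex formation.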 Particulars: Cells, luminescence/Hoechst cell count ratio; for z-score: stronger effect = higher value; for cell count: measured here: cell number, Hoechst nuclei count.
[1] abbreviates: library stock concentration (final well concentration not given) 80 uM.
Setting [2] is: library stock concentration (final well concentration not given) 400 uM.
Where [3] appears, read: library stock concentration (final well concentration not given) 2 mM.
Setting [4] is: library stock concentration (final well concentration not given) 10 mM.
Setting [5] is: library stock concentration (final well concentration not given) 46 uM.
The mark [6] stands for this setting: library stock concentration (final well concentration not given) 278 uM.
[7] abbreviates: library stock concentration (final well concentration not given) 1.67 mM.

Experimental findings from PubChem BioAssay AID1645838 (ICCB-Longwood Screening Facility, Harvard Medical School, 2021) are described below.

About 100 (5%) of roughly 2,000 compounds were called active. Cut-off read from the data, not from the text of the source: active = z-score above about 2; inactive = the rest. Shown is part of a subset that was picked to be rich in actives. Residues, ends and D or L forms follow the SMILES beside them. *: point of attachment. Cbz = O=C(OCc1ccccc1)*

As to `CCCCC[C@H](O)/C=C/[C@@H]1[C@@H](C/C=C\CCCC(=O)NCCO)[C@@H](O)C[C@H]1O`, the z-score was -0.4 (inactive) and the cell count came to 5500.
For `COc1ccc(C2(O)CCC(N3CCC(NC(=O)CNC(=O)c4cccc(C(F)(F)F)c4)C3)CC2)cn1` (configuration not stated), the z-score by setting is: under setting [1], 0.226 (inactive); under setting [2], 0.00991 (inactive); under setting [3], -0.208 (inactive); under setting [4], -0.124 (inactive). Further, the cell count turned out to be 5820 under setting [1], 5470 under setting [2], 6300 under setting [3] and 5360 under setting [4].
For `CC(C)CC(C=O)NC(=O)C(CC(C)C)NC(=O)C(CC(C)C)NC(=O)OCc1ccccc1` (stereo not drawn) (Cbz-Leu-Leu-Leu-aldehyde; configuration not given here), the outcome is, setting by setting: (library stock 1.67 mM) “inactive; censored for cell count”; (library stock 10 mM) “inactive; censored for cell count”. Further, the z-score under setting [5] was -0.417 (inactive) and the z-score under setting [6] was -0.122 (inactive). The cell count came out at 6590 under setting [5] and 5640 under setting [6].
Consider `Cc1cc(N2CCOCC2)cc2[nH]c(-c3c(NCC(O)c4cccc(Cl)c4)cc[nH]c3=O)nc12` (configuration not stated), for which the z-score is, setting by setting: under setting [1], 0.23 (inactive); under setting [2], 0.0421 (inactive); under setting [3], 0.963 (inactive); under setting [4], 5.5 (active). The cell count runs as follows: under setting [1], 5280; under setting [2], 5710; under setting [3], 4590; under setting [4], 1770.
Regarding `CCCCC[C@H](O)/C=C/[C@H]1[C@H](O)CC(=O)[C@@H]1C/C=C/CCCC(=O)O`, the z-score is 0.327 (inactive) and the cell count amounted to 4880.
For the compound `CC(C)=CCC/C(C)=C/CC/C(C)=C/CC[C@]1(C)CCc2c(C)c(O)c(C)c(C)c2O1`, the z-score is -0.823 (inactive) and the cell count is 5060.
For `NS(=O)(=O)OCC1CC(n2ccc3c(NC4CCc5ccccc54)ncnc32)CC1O` (configuration not stated), the outcome is, setting by setting: (library stock 1.67 mM) “inactive; censored for cell count”; (library stock 10 mM) “inactive; censored for cell count”. Further, the z-score is 1.02 (inactive) under setting [5] and 4.89 (active) under setting [6]. The cell count worked out at 5390 under setting [5] and 2380 under setting [6].
For `CCCCC[C@H](O)/C=C/[C@H]1CC[C@@H](O)[C@@H]1C/C=C\CCCC(=O)O`, the z-score is -0.672 (inactive) and the cell count was 5720.
Consider `NCc1cccc2ccncc12`, for which the z-score is -0.00644 (inactive) and the cell count was determined as 5160.
On the same counts, the results for `CCCCC/C=C/C=C1/C=CC(=O)[C@@H]1CCCCCCC(=O)O` are -0.804 (inactive) and 5740.
As to `CN1c2ccc([N+](=O)[O-])cc2N=C(c2ccc(C(=O)O)cc2)c2cc3c(cc21)C(C)(C)CCC3(C)C`, the z-score was -0.143 (inactive) under setting [5], -0.194 (inactive) under setting [6], -0.234 (inactive) under setting [7] and -0.264 (inactive) under setting [4]. Besides, the cell count runs as follows: under setting [5], 5860; under setting [6], 5990; under setting [7], 5440; under setting [4], 4270.
On to `O=C(O)c1ccc2nc(-c3cc(Cl)cc(Cl)c3)oc2c1`, for which the z-score was 0.415 (inactive) under setting [5], 0.328 (inactive) under setting [6], 0.106 (inactive) under setting [7] and 0.34 (inactive) under setting [4]. For the same compound, the cell count runs as follows: under setting [5], 6810; under setting [6], 6930; under setting [7], 7500; under setting [4], 7380.
Take `Nc1ccc(O)c(C(=O)O)c1`: the z-score was -0.67 (inactive) and the cell count was found to be 5710.
Consider `O=C(O)c1cc(O)c2ccccc2c1O`, for which the z-score was 0.31 (inactive) under setting [5], 1.17 (inactive) under setting [6], 0.601 (inactive) under setting [7] and 2.64 (active) under setting [4]. Moreover, the cell count is 6560 under setting [5], 6080 under setting [6], 6240 under setting [7] and 3940 under setting [4].
`O=C(O)c1cc2ccccc2c(Cc2c(O)c(C(=O)O)cc3ccccc23)c1O`: the z-score runs as follows: under setting [1], -0.00825 (inactive); under setting [2], 0.355 (inactive); under setting [3], 0.379 (inactive); under setting [4], 0.06 (inactive). Moreover, the cell count runs as follows: under setting [1], 4700; under setting [2], 4390; under setting [3], 4510; under setting [4], 4530.
With `C=C1C[C@H](O)[C@H](C/C=C\CCCC(=O)O)[C@H]1/C=C/[C@@H](O)CCCCC`, the z-score is -0.218 (inactive) and the cell count came out at 5720.
Turning to `CC(C)c1ccccc1S(=O)(=O)c1cc(N)c2ncccc2c1[N+](=O)[O-]`, the z-score under setting [5] was -0.201 (inactive), the z-score under setting [6] is 0.537 (inactive), the z-score under setting [7] was 0.241 (inactive) and the z-score under setting [4] is 2.73 (active). Besides, the cell count under setting [5] is 6190, the cell count under setting [6] came to 6010, the cell count under setting [7] came to 6020 and the cell count under setting [4] turned out to be 4420.
In the case of `CC(C)(O)c1ccccc1CCC(SCC1(CC(=O)O)CC1)c1cccc(C=Cc2ccc3ccc(Cl)cc3n2)c1` (configuration not stated), the z-score by setting is: under setting [1], 0.0351 (inactive); under setting [2], -0.104 (inactive); under setting [3], -0.0351 (inactive); under setting [4], -0.342 (inactive). The cell count is, setting by setting: under setting [1], 5230; under setting [2], 5680; under setting [3], 5330; under setting [4], 4770.
As to `CCCCC[C@H](O)/C=C/[C@H]1[C@H](O)CC(=O)[C@H]1C/C=C\CCCC(=O)OC(C)C`, the z-score was 0.469 (inactive) and the cell count came to 4980.
In the case of `CCCNC(=O)C1OC1C(=O)N[C@@H](C(=O)N1CCCC1C(=O)O)C(C)CC` (some centres not stated), the z-score is -0.18 (inactive) under setting [1], 0.0728 (inactive) under setting [2], -0.0724 (inactive) under setting [3] and -0.194 (inactive) under setting [4]. Besides, the cell count is, setting by setting: under setting [1], 4940; under setting [2], 4970; under setting [3], 4760; under setting [4], 5370.
Turning to `O=c1c(-c2ccc(O)c(O)c2)coc2cc(O)ccc12`, the z-score reads like this: under setting [5], -0.245 (inactive); under setting [6], -0.0571 (inactive); under setting [7], -0.19 (inactive); under setting [4], 0.665 (inactive). The cell count was 6940 under setting [5], 6400 under setting [6], 6560 under setting [7] and 5440 under setting [4].
For `O=c1c(-c2ccc(O)cc2)coc2cc(O)ccc12`, the z-score was 0.504 (inactive) and the cell count came to 5430.
For `O=c1c(-c2ccc(O)cc2)coc2cc(O)cc(O)c12`, the z-score was 0.997 (inactive) and the cell count worked out at 5200. Also, under setting [5], the z-score is 0.276 (inactive) and the cell count was 6440. In addition, under setting [6], the z-score is -0.193 (inactive) and the cell count amounted to 6300. Moreover, under setting [7], the z-score is 0.316 (inactive) and the cell count amounted to 6710. Under setting [4], the z-score was 2.63 (active) and the cell count came out at 5450.
As for `O=C(Oc1nsnc1N1CCCCC1)N1CCOCC1`, the z-score by setting is: under setting [1], 0.263 (inactive); under setting [2], 0.6 (inactive); under setting [3], 0.737 (inactive); under setting [4], 1.45 (inactive). Moreover, the cell count under setting [1] is 4950, the cell count under setting [2] was determined as 4960, the cell count under setting [3] was 4530 and the cell count under setting [4] amounted to 4260.
In the case of `CCCCCCCCCCCCCCC(F)C(=O)O` (configuration not stated), the z-score was -0.112 (inactive) and the cell count turned out to be 5870.
